Data taken from PubChem BioAssay (NCI).
Compounds without any hit were thinned out: in the full panel of roughly 83,000, 20% have a hit.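 Negative percent growth values reflect cell death: -40 means 40% of the cells present at the start died, and -100 means all died.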 Values without a mark were called inactive. Activity calls are given as the source filed them. How the source made its calls: active means growth percent below 10; inactive means the rest.

What was measured:
Test in all cases: NCI-60 one-dose screen, 48 h (100 = growth as untreated, 0 = no growth, -100 = all killed)
Settings in all cases: 10 µM unless noted
SK-MEL-2 melanoma = test system: SK-MEL-2 melanoma
EKVX NSCLC = test system: EKVX NSCLC
SN12C renal = test system: SN12C renal
UO-31 renal = test system: UO-31 renal
TK-10 renal = test system: TK-10 renal
ACHN renal = test system: ACHN renal
A498 renal = test system: A498 renal
CCRF-CEM leukemia = test system: CCRF-CEM leukemia
MOLT-4 leukemia = test system: MOLT-4 leukemia
SR leukemia = test system: SR leukemia
RPMI-8226 leukemia = test system: RPMI-8226 leukemia
OVCAR-5 ovarian = test system: OVCAR-5 ovarian
OVCAR-4 ovarian = test system: OVCAR-4 ovarian
SK-OV-3 ovarian = test system: SK-OV-3 ovarian
IGROV1 ovarian = test system: IGROV1 ovarian
OVCAR-3 ovarian = test system: OVCAR-3 ovarian
HS 578T breast = test system: HS 578T breast
NCI/ADR-RES ovarian = test system: NCI/ADR-RES ovarian
T-47D breast = test system: T-47D breast
OVCAR-8 ovarian = test system: OVCAR-8 ovarian

Structure (SMILES)	growth (SK-MEL-2 melanoma)	growth (EKVX NSCLC)	growth (SN12C renal)	growth (UO-31 renal)	growth (TK-10 renal)	growth (ACHN renal)	growth (A498 renal)	growth (CCRF-CEM leukemia)	growth (MOLT-4 leukemia)	growth (SR leukemia)	growth (RPMI-8226 leukemia)	growth (OVCAR-5 ovarian)	growth (OVCAR-4 ovarian)	growth (SK-OV-3 ovarian)	growth (IGROV1 ovarian)	growth (OVCAR-3 ovarian)	growth (HS 578T breast)	growth (NCI/ADR-RES ovarian)	growth (T-47D breast)	growth (OVCAR-8 ovarian)
C#C[C@@]1(O)[C@@H](CO)O[C@@H](n2cc(Cl)c3c(N)ccnc32)[C@@H]1O	76.9%	89.7%	78.8%	72.2%	122%	64.8%	87.7%	58.4%	45.6%	68.9%	39.9%	111%	79.9%	95.4%	88.3%	47.6%	102%	28.5%	93.8%	
NS(=O)(=O)c1ccc(-n2nc(-c3ccccc3)ccc2=O)cc1	101%	118%	97.7%	91.9%	132%	108%	102%	95.6%	96.4%	83.9%	109%	113%	117%	99.6%	72.3%	112%	106%	103%	93.8%	
COc1ccc(-c2cc(-c3nnc(SCC(=O)Nc4ccc(/C(C)=N\O)cc4)o3)c3ccccc3n2)cc1	98%	103%	104%	97.7%	96.4%	117%	101%	97.9%	106%	113%	99%	113%	103%	111%	112%	98%	99.9%	102%	102%	
O=C1[C@@H](OS(=O)(=O)CC(F)(F)F)[C@H](c2ccc(F)cn2)N1c1cc2c3ccccc3ccc2c2ccccc12	89.9%	87.6%	80.7%	62.1%	88.4%	76.3%	83.6%	9.13% (active)	0.0781% (active)	4.47% (active)	25.1%	104%	86.3%	95.8%	70%		68.3%	72.2%	84.9%	78.6%
COc1ccc(-c2nnc(N3CCN(C(=O)CN4CCN(c5ccc(OC)cc5)CC4)CC3)nc2-c2ccc(OC)cc2)cc1	-63.6% (active)	41.5%	-72.7% (active)	-64.4% (active)	28.6%	54.6%	98.1%	-50.7% (active)	-54.2% (active)	-54.2% (active)	-59.8% (active)	111%	-48.3% (active)	101%	-60.8% (active)	-96.1% (active)	21%	-40.6% (active)	-64.5% (active)	
O=C(CCc1nnco1)c1nc2ccc([N+](=O)[O-])cc2[nH]1	94.7%	94%	107%	74.9%	146%	101%	126%	109%	97.9%	91.5%	129%	108%	105%	107%	97.6%	105%	102%	104%	101%	
NS(=O)(=O)c1ccc(-n2ncc(NC(=O)Nc3ccc(S(=O)(=O)Nc4nccs4)cc3)c2-c2ccccc2)cc1	93.2%	100%	98.8%	97.5%	95.9%	96.5%	112%	97.7%	100%	103%	103%	99%	101%	99.5%	105%	111%	102%	105%	94.2%	
C=C(C)[C@@H]1CC[C@]2(C(=O)N=C=S)CC[C@]3(C)[C@H](CC[C@@H]4[C@@]5(C)CCC(=O)C(C)(C)[C@@H]5CC[C@]43C)[C@@H]12	27.3%	32.4%	19.2%	34.8%	42.3%	27.6%	25.3%	28.1%	25.6%	27.6%	16.1%	49.1%	31.4%	14.7%	66.2%	25.7%	33%		18.1%	
CCCCn1c(=O)c(/C=C/C(=O)/C=C/c2cc3ccccc3n(CCCC)c2=O)cc2ccccc21	79.5%	35.8%	-28.1% (active)	-95.1% (active)	23.4%	5.75% (active)	12.8%	-0.077% (active)	1.3% (active)	1.82% (active)	-32.1% (active)	25.9%	28.5%	15.6%	1.5% (active)	-15.7% (active)	30%	22.8%	20.8%	
C#C[C@@]1(O)[C@@H](CO)O[C@@H](n2cc(Br)c3c(N)ncnc32)[C@@H]1O	-24.9% (active)	-23.8% (active)	-1.98% (active)	-78.3% (active)	-0.297% (active)	-5.98% (active)	-78.9% (active)	3.84% (active)	-16.5% (active)	-1.01% (active)	0.406% (active)	18.8%	5.79% (active)	-8.02% (active)	-22.5% (active)	-25.5% (active)	-5.73% (active)	1.19% (active)	-20.1% (active)	
COC1=CC=CC2(OC)C3(O)CCCc4cccc(c43)N3C(=O)COC132 (stereo unspecified)	93.9%	98.6%	101%	82.1%	96.7%	105%	98.4%	94.8%	97.8%	109%	92.4%	104%	96.6%	107%	94.7%	109%	93.7%	101%	97.7%	
COc1ccc(-c2nc(C#N)c(NCC(c3ccc(Cl)cc3)N3CCCCC3)o2)cc1 (stereo unspecified)	109%	95.6%	103%	72%	112%	91.7%	108%	86.9%	75.9%	74.5%	85.6%	96%	87.5%	109%	85.8%	95.1%	97.3%	87.1%	94.8%	
Oc1ccccc1-c1nc2c3ccccc3c3ccccc3c2o1	110%	78.8%	83%	61%	162%	91.1%	114%	82.1%	95.3%	73.7%	75.5%	114%	76.4%	90.4%	74.1%		89.5%		78.9%	89%
COc1ccc(Nc2nc(SCC(C)C)nc(-c3ccc(F)cc3)c2C#N)cc1	72.4%	69.4%	85.9%	68.9%	92.1%	72%	30.7%	33.3%	57.2%	20.1%	88%	94.3%	80.9%	73.4%	71.4%	21%	79.1%	40.3%	65%	
COc1ccc(C2C(c3ccccc3)C(=O)N2c2cc(OC)c(OC)c(OC)c2)cc1I (stereo unspecified)	56.3%	61.9%	33%	18.7%	75.1%	26.5%	-2.63% (active)	7.6% (active)	7.85% (active)	8.89% (active)	-9.86% (active)	35.9%	39.8%	6.66% (active)	20.6%	12%	22.1%	9.97% (active)	69.7%	
COc1cc(-c2cn(-c3ccc(Cl)c(Cl)c3)c(=O)[nH]2)cc(OC)c1OC	97%	95.3%	87.5%	93.6%	94.7%	96.5%	110%	99.6%	85.1%	31%	99.3%	87.6%	98.9%	88.3%	136%	99.5%	95.3%		90.1%	
